Laboratory results reported in PubChem BioAssay AID652054 (National Center for Advancing Translational Sciences (NCATS), 2013).
Out of some 360,000 compounds screened, about 9,100 (2.5%) were called active. Inconclusive results (about 4%) are left out. No stated cut-off is given here; in the data, active means max response below about -50%; inconclusive means no clear call, values can overlap the other calls; inactive means above that. What follows is part of a selection rich in actives, with near analogues and random picks from the rest.

Biological target: D(3) dopamine receptor (Homo sapiens) (UniProt P35462)
Sequence (P35462 whole entry, looked up): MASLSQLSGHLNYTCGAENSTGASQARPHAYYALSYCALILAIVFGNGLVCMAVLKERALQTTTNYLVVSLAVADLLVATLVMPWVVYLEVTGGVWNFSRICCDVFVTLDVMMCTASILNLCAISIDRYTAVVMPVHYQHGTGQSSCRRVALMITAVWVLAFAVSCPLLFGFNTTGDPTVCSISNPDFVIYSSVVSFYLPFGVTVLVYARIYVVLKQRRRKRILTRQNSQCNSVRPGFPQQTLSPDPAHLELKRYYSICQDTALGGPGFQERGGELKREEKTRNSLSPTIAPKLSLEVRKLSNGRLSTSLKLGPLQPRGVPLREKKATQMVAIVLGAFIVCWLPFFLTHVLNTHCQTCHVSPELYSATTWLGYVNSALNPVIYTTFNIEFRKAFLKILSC
Experiment: qHTS of D3 Dopamine Receptor Antagonist: qHTS
Conditions: D3R cells, DiscoveRx beta-arrestin luminescence, antagonist mode; hits give low values
In short: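 Cells plated overnight at 1500 cells/well, then exposed to library compounds with dopamine controls for 90 minutes at 37 degrees C. DiscoveRx reagent added for 30–60 minutes at room temperature; luminescence read, quantitative HTS format.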
On the % scale 0 is the no-effect control and ±100 the full control effect.

Structure (SMILES) | max response, negative = inhibition
COc1ccc(C(C)(NC(C)=O)c2nc(-c3ccc(S(C)(=O)=O)cc3)cs2)cc1 (configuration not stated) | 0.123% (inactive)
COc1ccccc1CN(C)c1nnnn1-c1ccccc1 | 6.89% (inactive)
CC(Sc1nnc(-c2cccs2)n1C1CC1)C(=O)NCC1CCCO1 (configuration not stated) | 15.9% (inactive)
CCCc1ccc(C(O)c2ncc(-c3cccc(OC)c3)[nH]2)cc1 (configuration not stated) | 0% (inactive)
COc1ccc(C)cc1N(C(=O)Cn1nnc(-c2ccc(C)o2)n1)C(C(=O)NC1CCCC1)c1ccncc1 (configuration not stated) | -57.8% (active)
CCOC(=O)C1CCN(C(c2cc3cc(C)cc(C)c3[nH]c2=O)c2nnnn2C2CCCCC2)CC1 (configuration not stated) | 18.8% (inactive)
CC1CN(c2nc(Nc3ccccc3)nc(N)c2[N+](=O)[O-])CC(C)O1 (configuration not stated) | 14.2% (inactive)
COc1ccccc1/C=C/C=N/NC(=O)CN1CCN(Cc2ccccc2)CC1 | -17.6% (inactive)
COc1ccc(C(=O)NC(=O)CSc2nnc(-c3ccco3)n2-c2ccccc2)cc1 | -3.83% (inactive)
COc1ccc(OC)c(C(=O)c2ccc(C(=O)N3CCN(Cc4csc(C)n4)CC3)cc2)c1 | -18% (inactive)
CC(=O)Oc1ccc(Cn2c(C)c(C(=O)NCc3ccc(C#N)cc3)sc2=O)cc1 | -1.7% (inactive)
CN(Cc1ccccc1)C(=O)CCC1CCN(C(=O)c2ccco2)CC1 | 13.8% (inactive)
Cc1nnc(SCC(=O)N/N=C/c2cn(-c3ccccc3)nc2-c2ccc(F)cc2)n1-c1ccccc1 | -52.1% (active)
COc1ccccc1OCCCCCCN1CCN(C)CC1 | 0.923% (inactive)
COc1ccc(N2CCN(Cc3ccc(Br)s3)CC2)cc1 | -54.8% (active)
CC(C)c1cccc(-c2csc(C(O)c3ccccc3)n2)c1 (configuration not stated) | -27.4% (inactive)
COc1ccc(C[C@H]2CN3C(=NC[C@H]3C)N2CCNC(=O)CCC2CCCCC2)cc1 | -71.7% (active)
CC(=O)Nc1ccc2c3c(ccc([N+](=O)[O-])c13)CC2 | -18.8% (inactive)
Cc1nc2c(OCc3ccc(Cl)cc3Cl)cccn2c1N(C)CC1CC1 | -58.1% (active)
CCOC(=O)N(C)c1c(CC)nc2c(OCc3ccccc3C(=O)OC)cccn12 | -50.7% (active)
NC(c1csc(NC(=O)Nc2ccccc2Oc2ccccc2)n1)c1ccccc1Cl (configuration not stated) | 46.2% (inactive)
CC1(C)OC(=O)C2=C(C[C@@H](C3CC3)O[C@H]2CCc2cccc(Cl)c2)O1 | 12.7% (inactive)

Structure (SMILES) | max response, negative = inhibition
COc1ccc(OC)c(C(c2nnnn2C(C)(C)C)N2CCc3ccccc3C2)c1 (configuration not stated) | -1.6% (inactive)
COc1cc(-c2nnc(NC(=O)CS(=O)(=O)c3ccc(Cl)cc3)o2)cc(OC)c1OC | -6.21% (inactive)
COCC1CCN(C(=O)C2CCC(=O)N(Cc3cccc(C(F)(F)F)c3)C2)CC1 (configuration not stated) | -5.12% (inactive)
CN1CCn2cnc(C(=O)NCC(=O)OC(C)(C)C)c2C1=O | -5.8% (inactive)
CCCc1ccc(S(=O)(=O)N2CCN(C(=O)c3cc(C)on3)CC2)cc1 | 15.8% (inactive)
COc1ccc(CNC(=O)c2ccc(-c3cccnc3)c3ccoc23)cc1OC | 57.4% (inactive)
CC(C)C[C@H]1CNC(=O)C(=O)N1C[C@@H]1CCCN1C[C@H](Cc1ccccc1)N1C[C@H](CC(C)C)N(CC2CCCCCC2)C(=O)C1=O | -0.867% (inactive)
COC(=O)c1sc(NC(=S)NC(=O)c2ccc(C)cc2)nc1C | 2.14% (inactive)
CCC1Nc2ncnc(N3CCN(c4ccccc4)CC3)c2N(Cc2ccc(Cl)cc2)C1=O (configuration not stated) | -73.8% (active)
Cc1ccc(S(=O)(=O)N2CCC(=O)N([C@H](COCc3ccccc3)Cc3ccccc3)CC2)cc1 | -4.09% (inactive)
CC(=O)Nc1cc(-c2ccc(N3CCN(C)CC3)cc2)cn2c(-c3ccc(F)cc3)cnc12 | -13.9% (inactive)
Cc1cc(OCC(=O)Nc2nccs2)c2c(C)c(C)c(=O)oc2c1 | 52.2% (inactive)
CCN(CC)C(=O)C(C)N1c2cccc3cccc(c23)S1(=O)=O (configuration not stated) | -22.2% (inactive)
O=C(C[n+]1ccc2c(c1)nnn2-c1ccccc1)c1ccc(Cl)cc1 | -54.4% (active)
O=C(NC1CCCC1)C1c2ccccc2OCC(=O)N1Cc1ccccc1 (configuration not stated) | 4.78% (inactive)
O=C(CCN1CCCO1)N1CCCC(N2CCN(c3cccc(C(F)(F)F)c3)CC2)C1 (configuration not stated) | -5.11% (inactive)
COc1ccc(N2CCN(CCNC(=O)Nc3cc(Cl)ccc3Cl)CC2)cc1 | -2.75% (inactive)
COc1cc2ccc(C(C)=O)c(O)c2cc1OC | -9.5% (inactive)
CN(C)CCOc1ccc(Cl)cc1C(C)(C)C | -51.2% (active)
COc1cccc(-c2sc3ccc(OC)cc3c2-c2ccc(OCCN3CCCCC3)cc2)c1 | -12.2% (inactive)
O=C(OCc1cn([C@@H]2C[C@H](c3ccc(Cl)cc3)N(Cc3cccs3)C[C@H]2O)nn1)c1ccccc1 | -15% (inactive)
O=C(NCc1ccc2c(c1)OCO2)C12CC3CC(CC(C3)C1)C2 | 10.5% (inactive)

Structure (SMILES) | max response, negative = inhibition
COC(=O)c1ccc2nc(-c3ccccc3)c(Cc3ccc(OC)cc3C)n2c1 | -9.42% (inactive)
O=C(NCCNc1ccc([N+](=O)[O-])cc1Cl)c1ccccc1F | -0.899% (inactive)
CN(Cc1nc2ccccc2s1)C(=O)c1ccc(F)cc1 | -18.6% (inactive)
CCOc1ccccc1NC(=O)Nc1cc(OC)ccc1OC | -69.8% (active)
CC(C)NC(=O)N1Cc2cc(C(=O)NCC(F)(F)F)nc(-c3cccc(-c4cc5ccccc5o4)c3)c2[C@@H]1CCO | 18.7% (inactive)
CC(=O)NC1C(Oc2ccc(C=O)cc2)OC(COC(C)=O)C(OC(C)=O)C1OC(C)=O (configuration not stated) | 14.4% (inactive)
O=S(=O)(c1cccc(C(F)(F)F)c1)N1c2ccccc2-n2cccc2C1c1cccnc1 (configuration not stated) | 9.86% (inactive)
COC(=O)C1=CN(c2c(C)cc(C)cc2C)C(N)=C(C#N)C1c1cccc(F)c1 (configuration not stated) | 2.73% (inactive)
CC1Cc2[nH][nH]c(=O)c2C(C2CCCC2)O1 (configuration not stated) | 0% (inactive)
CCc1ccc(OC2(C)CCN(CCOc3ccc(C)cc3)C2)cc1 (configuration not stated) | -75% (active)
Cc1ccc(/C=N\n2c(-c3ccccc3)n[nH]c2=S)s1 | -72.1% (active)
O=C(NCCCN1CCN(c2ccc(F)cc2)CC1)Nc1ccc([N+](=O)[O-])cc1 | -118% (active)
COc1ccc(C(=NN)c2ccc(OC)cc2)cc1 | -10.2% (inactive)
Cc1ccc(C)c(N2CCN(S(=O)(=O)c3ccc4c(c3)oc(=O)n4C)CC2)c1 | 19.9% (inactive)
O=C(OCc1ccccc1)N1CCC2CC1c1cc(N3CCN(S(=O)(=O)c4cc(Cl)cc(Cl)c4)CC3)ccc12 (configuration not stated) | -1.81% (inactive)
CC(C)(C)c1ccc(C(=O)NNC(=O)Cc2ccccc2)cc1 | -17.8% (inactive)
C#CCN(C[C@@H]1[C@@H](OC(=O)NC2CC2)[C@@H](OC(=O)NC2CC2)Cn2c(=O)ccc(=O)n21)S(=O)(=O)c1ccc(C)cc1 | 13.1% (inactive)
O=C(O)c1ccc([N+](=O)[O-])cc1Sc1ccsc1 | -56.7% (active)
COc1ccc2nc(-c3ccccn3)ccc2c1 | -12.3% (inactive)
COc1cc(NC(=O)NCC2CCN(Cc3ccc(C)cc3)CC2)cc(OC)c1OC | -16.2% (inactive)
Cc1ccccc1-c1csc(C(O)c2cccc(Cl)c2)n1 (configuration not stated) | -14.8% (inactive)
C/C(=N\NS(=O)(=O)c1cccc([N+](=O)[O-])c1)c1cc2ccccc2o1 | -65.1% (active)

Structure (SMILES) | max response, negative = inhibition
CCCCn1nnnc1C(c1cc2ccccc2o1)N(C)Cc1ccc(Cl)c(Cl)c1 (configuration not stated) | 16.5% (inactive)
CCC(CC)C(C(=O)NC1CCCC1)N1CCN(c2cc(C)nc3ccccc23)CC1 (configuration not stated) | 14.1% (inactive)
O=C(NCC1CCCO1)c1ccc(S(=O)(=O)Nc2ccc(F)cc2)cc1 (configuration not stated) | -12.1% (inactive)
CN1CCC[C@@H]1CCO[C@](C)(c1ccccc1)c1ccc(Cl)cc1 | -107% (active)
CCCCC(O)C1=C[N+](=O)CC=C1 (configuration not stated) | 7.65% (inactive)
O=C(O)c1cccc(NC(=O)c2cc(-c3cccc(Cl)c3)nc3ccccc23)c1 | 14.5% (inactive)
Cc1ccn2cc(C(=O)NC3CCN(Cc4ccccc4)CC3)nc2c1 | -65.2% (active)
COC(=O)[C@@]12C[C@@H](CC(=O)N3CCC(c4ccccc4)CC3)C(=O)N(Cc3ccccc3)C1=CCC(C)(C)C2 | 15.3% (inactive)
CCc1ccc(-c2nn(-c3ccccc3)cc2CSC(=N)N)cc1 | 6.38% (inactive)
CC1(C(=O)NS(=O)(=O)c2cccc(F)c2)CCN1C(=O)c1cccc2ccccc12 (configuration not stated) | -11.4% (inactive)
CCc1cc(-c2nnn(CCC3COCCO3)c2CC)ccc1-c1cn(Cc2ccc3ccccc3c2)nn1 (configuration not stated) | -10.8% (inactive)
CC(=O)Nc1cnc(-c2ccc(O)cc2C)cn1 | 12.9% (inactive)
O=C(Nc1ccc(F)cc1)C(CCc1ccccc1)N1CCN(CC(=O)N2CCCC2)CC1 (configuration not stated) | -21.4% (inactive)
CN(Cc1ccc(C(F)(F)F)cc1)C(=O)[C@H]1O[C@@H](n2cnc3c(N)ncnc32)[C@H](O)[C@@H]1O | 14.2% (inactive)
Cc1ccc(CN2CC(N3CCC(Cc4ccccc4)CC3)CS2(=O)=O)cc1 (configuration not stated) | 6.13% (inactive)
COCc1cc(C)nc2sc(C(=O)NC3CCCCC3)c(N)c12 | -50.5% (active)
Cc1ccc(Cl)c(OCC(=O)N2CCc3ccccc3C2)c1 | 1.13% (inactive)
S=c1c2[nH]cnc2ncn1CCSc1ncnc2nc[nH]c12 | -78.7% (active)
CCN(CC)CCN(C(=O)c1ccc2c(c1)CCCC2)c1nc2c(OC)cccc2s1 | -103% (active)
O=C1NC[C@H](Cc2ccc(O)cc2)N(C[C@H]2CCCN2C[C@H](Cc2ccccc2)N2C[C@H](Cc3ccccc3)N(CCc3ccccc3)C(=O)C2=O)C1=O | -27.9% (inactive)
O=[N+]([O-])c1ccc(N2CCN(c3ccc(F)cc3)CC2)cn1 | 1.91% (inactive)
